Shiga inhibitor: blocks Shiga toxin action in Vero cells; hit rate 9.2% among 290,000; inhibition, % at 38.7 µM; Vero cells, Shiga toxin protein synthesis inhibition reporter; in the data active = inhibition mostly above about 28%, no sharp cut-off; inactive = mostly below about 43%; also: 0% is about no effect
AmpC detergent: AmpC beta-lactamase inhibition with detergent present. P00811. AmpC hydrolysis of nitrocefin, absorbance 480 nm, 0.01% Triton. Potency, µM (series often up to 114 µM), for the others: top-dose activity change, negative = inhibition, hits mostly inhibitors. hit rate 0.041% among 370,000. AID 485294;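 also: potency is read from the fitted curve at half-maximal effect; 0% = no-compound wells and -100% = no-enzyme wells; nearly all actives have a fitted effect of over 25% in size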
Target sequence (P00811 whole entry, looked up): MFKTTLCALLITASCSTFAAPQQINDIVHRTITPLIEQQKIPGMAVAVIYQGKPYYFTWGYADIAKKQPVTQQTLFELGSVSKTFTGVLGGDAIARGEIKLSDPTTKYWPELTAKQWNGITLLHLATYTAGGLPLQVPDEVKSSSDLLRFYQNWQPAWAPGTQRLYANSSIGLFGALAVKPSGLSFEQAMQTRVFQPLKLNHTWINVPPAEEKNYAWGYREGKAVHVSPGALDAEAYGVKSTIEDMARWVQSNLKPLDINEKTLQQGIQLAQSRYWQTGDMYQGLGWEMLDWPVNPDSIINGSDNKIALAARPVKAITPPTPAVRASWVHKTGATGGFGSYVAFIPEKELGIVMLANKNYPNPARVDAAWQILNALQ
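AmpC (5.3 nM in the dispensed reagent) in 20 mM phosphate pH 7.0 with 0.01% (detergent screen) or 0.0001% Triton X-100 was preincubated with compounds for 15 min at room temperature. Nitrocefin was then added from an 800 uM solution, and hydrolysis was followed at 480 nm.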
AmpC inh no detg: AmpC beta-lactamase inhibition without detergent | P00811 | AmpC nitrocefin hydrolysis, absorbance 480 nm, 0.0001% Triton | Potency, µM (highest dose often 57.1 µM), without a hit: at the highest dose activity change, negative = inhibition, usual class: inhibitors | hit rate 0.52% among 330,000 | AID 485341;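 also: potency is read from the fitted curve at half-maximal effect; plate controls were no compound for no effect and no enzyme for full effect; nearly all actives have a fitted effect of over 20% in size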
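20 mM phosphate pH 7.0 + 0.01% (detergent screen) or 0.0001% Triton X-100; 5.3 nM AmpC reagent; cpd preinc 15 min RT; nitrocefin (800 uM stock) to start; A480 q20 s × 4 min; Activity was normalised to no-enzyme and no-compound control wells.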
Cycloheximide cs: affects cycloheximide protein synthesis inhibition readout, counter-screen. cell reporter, cycloheximide protein synthesis inhibition counterscreen. max response, %. hit rate 12% among 300,000. AID 2314; in the data active = max response mostly above about 13%, no sharp cut-off; inactive = mostly below about 14%; also: read at 38.3 µM for the half of the compounds with a filed dose; 0% is about no effect
SARS PLpro yeast: inhibitors of SARS-CoV papain-like protease in yeast; S. cerevisiae expressing SARS-CoV PLpro, growth rescue; AID 485353; Potency, µM (series often up to 32.9 µM), inactives show top-dose activity, positive = growth rescue, actives largely listed as activators; hit rate 0.19% among 330,000; calls by dose curve; also: potency is read from the fitted curve at half-maximal effect; 0% is about no effect; nearly all actives have a fitted effect of over 55% in size
AMA1-RON2 inh: disrupts binding of P. falciparum AMA1 to RON2 | AlphaScreen AMA1-biotinylated RON2 peptide binding | Potency, µM (highest dose often 58.2 µM), for inactives: top-dose activity change, negative = inhibition, most hits filed as inhibitors | hit rate 0.2% among 360,000 | AID 720542;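 also: potency is read from the fitted curve at half-maximal effect; 0% = vehicle wells and -100% = peptide control; nearly all actives have a fitted effect of over 45% in size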
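AMA1 (3D7) with his tag at 25 nM final met compounds first, then biotinylated RON2 peptide at 25 nM; detection used donor plus acceptor beads, 10 µg/mL apiece, read by AlphaScreen after 30 min at room temperature.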
* marks the source's active call; other numbers are inactive results; ? = inconclusive; nt = no result given; + = active, no number; [ ] = dose if it differs, or a comment. This is one part of a sample in which hits are shown more often than they occur. Unless noted, calls follow the shape of the dose curve; as a rule, active = well fitted curve in the direction sought with a large enough effect; inconclusive = small, poorly fitted or top-dose-only effect, or another doubt; inactive = no such curve, though single readings can be large; an effect the other way counts as inactive or inconclusive.

SMILES | Shiga inhibitor | AmpC detergent | AmpC inh no detg | Cycloheximide cs | SARS PLpro yeast | AMA1-RON2 inh
O=C(CN1CCCCC1)Nc1cccc(-n2cnnn2)c1 | 13 | 1% | 0.14µM* | -4 | 0% | -1%
O=C(CSc1nnc(-c2ccco2)o1)c1ccccc1Cl | 31 | ? | -10%[2.29 µM] | 17* | -2% | 64%
O=C(COC(=O)COc1ccc(Br)cc1)NCC1CCCO1 (centres undefined) | nt | nt | -9% | nt | -5% | 12%
COC(=O)[C@@H](NC(=O)c1cc(COc2cncc(Cl)c2)on1)c1ccccc1 | 34 | 3% | 23% | 40* | -4% | -9%
CCOc1cc(NC(=S)NCCCN2CCOCC2)c(OCC)cc1NC(=O)c1ccc(OC)cc1 | -22 | -7% | 185% | 0 | 0% | 18%
CC1(C(=O)NCc2cccc3ccccc23)CCN1Cc1cc2ccccc2o1 (centres undefined) | nt | nt | nt | nt | nt | -20%
CC1CCCCC1NC(=O)COC(=O)COc1ccc(Cl)cc1 (centres undefined) | -17 | ? | 1% | -4 | 1% | 6%
S=C(NCc1ccccc1)N1CCn2cccc2C1c1ccncc1 (centres undefined) | -15 | -1% | -1% | -3 | -1% | 11%
Cc1c(Cl)cccc1NC(=O)c1cc(-c2ccccc2O)n[nH]1 | 36 | -10% | -38% | 18* | 0% | -21%
CCCSc1nnc(NC(=O)Nc2ccc(F)cc2)s1 | 29 | -1% | -23% | 32* | -16% | -1%
O=C(O)c1ccc(N2N=C(c3ccccc3)CC2c2ccccc2)cc1 (centres undefined) | 57* | -15% | -39% | 14* | -22% | 10%
Cc1nc(-c2ccc(C(=O)NCCO)cc2)cs1 | 40 | 2% | -9% | 37* | 3% | 5%
Cc1nnc(SCCn2c(Br)nc3c2c(=O)[nH]c(=O)n3C)s1 | -7 | 0% | 0% | -1 | -6% | 1%
COc1cccc(N2C(N)=NC(N)=NC2(C)C)c1 | -9 | -10% | -19% | 1 | 1% | 8%
Cc1cc(NC(=O)/C=C/c2ccc(Cl)cc2)no1 | 73* | -6% | -13% | 23* | -15% | -2%[2.32 µM]
Cc1nc2nc(C)c(CCC(=O)N3CCc4ccccc43)c(C)n2n1 | -15 | -6% | -3% | -5 | 6% | 4%
CCOC(=O)CNC(=O)CSc1ncnc2c1cnn2-c1ccc(Cl)cc1 | -4 | ? | -16% | -3 | 8% | -4%
O=C(CSc1nnc(NC(=O)c2ccccc2F)s1)NCC1CCCO1 (centres undefined) | 19* | -5% | -20% | 17* | 9% | 10%
O=C(NCCc1ccc(F)cc1)Nc1ccc2c(c1)OCO2 | 58* | 3% | -33% | 48* | -1% | 1%
CC(C)c1ccc(/C=N/n2c(COc3ccccc3)n[nH]c2=S)cc1 | -13 | 8% | -22% | 3 | -1% | 74%
CCN(C(=O)c1coc(=O)c(Br)c1)c1ccc2c(c1)OCO2 | 86* | -16% | -6% | 27* | -6% | -22%
C[C@@H]1CN([C@H](C)CO)C(=O)CCCn2nncc2CO[C@H]1CN(C)C(=O)Nc1ccc(N2CCCCC2)cc1 | nt | nt | nt | nt | nt | -10%
CCN(CCn1cccn1)C(=O)CCc1nnc(CCCc2ccccc2)o1 | 99* | -8% | 16% | 36* | 0% | -11%
CSc1ccccc1NC(=O)COc1ccc(Cl)cc1Cl | 43* | ? | -24% | 17* | 5% | 120%
O=C(Nc1cccc(F)c1)Nc1c[nH]c(=O)[nH]c1=O | -3 | -8% | -12% | -8 | -3% | -4%
SMILES | Shiga inhibitor | AmpC detergent | AmpC inh no detg | Cycloheximide cs | SARS PLpro yeast | AMA1-RON2 inh
O=C(/C=C/c1ccccc1[N+](=O)[O-])NC1CCCC1 | 70* | ? | -14%[2.29 µM] | 19* | 0% | 10%
COc1ccc(C(=O)N(C)C2CCCc3ccccc32)cc1OC1CCN(C(C)C)CC1 (centres undefined) | -18 | 2% | 23% | 14 | -1% | 11%
CCc1ccc(-c2cn(-c3nc(C)cc(C)n3)c(=N)o2)cc1 | 46 | 0% | -20% | 23* | -8% | 14%
Cc1nn(Cc2c(Cl)cccc2Cl)c(C)c1NC(=O)CCCn1nc(C)c([N+](=O)[O-])c1C | -10 | ? | 53% | -1 | -4% | -5%
O=C(Nc1ccc2ccccc2c1)c1cccnc1 | + | -4% | -10% | 47* | -4% | 16%
CCCCN1CC(O)=C(c2nc3ccccc3[nH]2)C1=N | 72 | -9% | 0% | 47* | -8% | 135%
CCCOC1CCCN(C(=O)c2cc(COc3ccc(-n4cncn4)cc3)on2)C1 (centres undefined) | 63* | -2% | 91% | 38* | 0% | -5%
CC1(C)ON(C2CCCCC2)[C@H]2c3nc4ccccc4n3C[C@H]21 | -2 | -16% | 3% | 1 | 5% | -4%
O=C(CC(Nc1cccc(Cl)c1Cl)C(=O)O)c1ccccc1 (centres undefined) | 102* | 5% | -18% | 57* | 0% | 4%
CC(=O)OC1OCCOC1NC(=S)Nc1cccc(C(F)(F)F)c1 (centres undefined) | 66* | -1% | -8%[11.4 µM] | 19* | 0% | -1%
O=C(NNC(=S)Nc1ccccc1)c1cc(-c2cccnc2)nc2ccccc12 | 5 | 0% | -51% | 2 | 2% | 38%
CN(C)CCCN(C(=O)c1cccc(N2C(=O)CCC2=O)c1)c1nc2cc3c(cc2s1)OCO3 | 1 | -4% | 31% | -4 | 5% | -10%
Clc1ccc(-c2nc(-c3cnccn3)no2)cc1 | 59* | 1% | -4% | 30* | 2% | 14%
CCCCC(=O)Nc1nnc(C)s1 | -2 | -14% | -18% | -7 | 11% | 3%
O=C(OCc1nnc(-c2ccccc2)o1)c1ccc2ccccc2n1 | 26* | -6% | -18% | 12* | -11% | 8%
Cc1c(C(=O)NC(=S)NCC(C)C)oc2ccccc12 | 35 | -5% | -19% | 17* | -10% | -6%
O=C(N/N=C1\CCCc2ccccc21)c1ccc([N+](=O)[O-])cc1 | 39 | -10% | -40% | 11 | -10% | 35%
COc1ccccc1OCc1nc(-c2ccc([N+](=O)[O-])cc2)no1 | 39* | -5% | -14% | 24* | 13% | ?
CN(C)C(=O)c1ccc(NC(=O)COC(=O)CCN=C2NS(=O)(=O)c3ccccc32)cc1 | nt | nt | nt | nt | nt | -6%
COC(=O)c1ccc(/C=N/Nc2nc(C)c(C)s2)cc1 | 97* | -6% | -6% | 63* | 18% | 42%
CC(=O)c1nc(-c2ccccc2)sc1C | 77* | ? | -10% | 26 | 1% | 6%
COCCCNC(=O)c1ccccc1Oc1ccccc1 | 12 | ? | -16% | -3 | -3% | 7%
O=C(CSc1nc2ccccc2[nH]1)Nc1c(F)cccc1F | 10 | -8% | -30% | 8 | 0% | -3%
c1ccc(C2=Nc3ccccc3NC(c3ccccc3)C2)cc1 (centres undefined) | 126* | 1% | -33% | 36* | -9% | 6%

High-throughput results deposited in PubChem by National Center for Advancing Translational Sciences (NCATS).
